Test results: ChEMBL document CHEMBL3988442, “University of Dundee, Small-Polar-MMV Screening Library” (2021)
For some assays here: Entries with a potency or affinity are not part of this list.

Columns and labels:
Parameters in all cases: scale not given: direction of the effect not stated beside the values
[1] = target: Protein translocase subunit SecA (Escherichia coli (strain K12)) (UniProt P10408); assay: Assay to Identify E. coli SecA ATPase Inhibitors; assay type: functional; conditions: 30 µM
[2] = target: T1, Ubiquitin-activating enzyme e1, putative (Leishmania donovani (strain BPK282A1)) (UniProt E9BSI1); assay: Leishmania donovani Ubiquitin Activating Enzyme (LdE1); assay type: functional; conditions: 30 µM
T1 sequence (whole entry): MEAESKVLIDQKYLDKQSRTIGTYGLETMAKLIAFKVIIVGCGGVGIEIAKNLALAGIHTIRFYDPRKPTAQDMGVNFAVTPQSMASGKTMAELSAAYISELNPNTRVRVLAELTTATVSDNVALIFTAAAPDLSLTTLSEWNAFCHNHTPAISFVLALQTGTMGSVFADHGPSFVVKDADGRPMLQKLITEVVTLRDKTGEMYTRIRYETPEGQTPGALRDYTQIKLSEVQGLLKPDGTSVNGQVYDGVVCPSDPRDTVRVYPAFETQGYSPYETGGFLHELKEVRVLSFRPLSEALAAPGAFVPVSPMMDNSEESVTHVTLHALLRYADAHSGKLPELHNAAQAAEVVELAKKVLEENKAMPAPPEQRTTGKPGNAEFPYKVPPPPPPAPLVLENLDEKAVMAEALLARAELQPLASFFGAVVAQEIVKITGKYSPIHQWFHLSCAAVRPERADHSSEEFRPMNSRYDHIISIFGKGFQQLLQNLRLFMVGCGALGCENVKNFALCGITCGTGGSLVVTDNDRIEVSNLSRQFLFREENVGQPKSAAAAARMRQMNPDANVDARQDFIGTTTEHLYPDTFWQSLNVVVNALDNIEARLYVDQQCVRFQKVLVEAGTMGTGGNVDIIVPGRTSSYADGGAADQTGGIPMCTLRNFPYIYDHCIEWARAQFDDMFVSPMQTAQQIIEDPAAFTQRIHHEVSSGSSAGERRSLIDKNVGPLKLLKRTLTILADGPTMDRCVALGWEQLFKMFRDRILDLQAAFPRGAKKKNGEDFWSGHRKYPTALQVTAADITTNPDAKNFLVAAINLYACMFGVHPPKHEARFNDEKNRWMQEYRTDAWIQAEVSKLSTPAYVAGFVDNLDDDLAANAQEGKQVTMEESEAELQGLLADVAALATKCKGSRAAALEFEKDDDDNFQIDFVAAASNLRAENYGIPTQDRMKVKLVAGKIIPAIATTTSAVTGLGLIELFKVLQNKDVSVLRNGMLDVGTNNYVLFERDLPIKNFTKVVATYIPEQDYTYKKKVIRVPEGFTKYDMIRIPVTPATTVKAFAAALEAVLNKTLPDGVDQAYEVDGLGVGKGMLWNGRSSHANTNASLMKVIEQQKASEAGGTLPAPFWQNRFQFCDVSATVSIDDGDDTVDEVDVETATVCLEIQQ

[3] = target: AMP-activated protein kinase, AMPK (Homo sapiens) (UniProt P54646+O43741+P54619+Q9UGJ0+Q9Y478+Q13131+Q9UGI9); assay: AMP-dependent Kinase enzyme assay. An in vitro enzyme assay that detects ADP turnover that is directly proportional to AMPK activity. This uses naive AMPK that is activated during the assay with MK-8722; assay type: functional; conditions: 30 µM
[4] = target: Sialic acid-binding Ig-like lectin 9 (Homo sapiens) (UniProt Q9Y336); assay: Hs-Siglec9 ALPHAscreen SOP 20170721; conditions: 10 µM
Trypanosoma cruzi = assay: Trypanosoma cruzi phosphomannomutase and mannose-1-phosphate guanylyltransferase assay; assay type: functional; conditions: 10 µM
[5] = target: T2, Arginase-2, mitochondrial (Homo sapiens) (UniProt P78540); assay: in vitro enzyme assay to detect the production of urea directly proportional to the activity of Arginase II; assay type: functional; conditions: 33.3 µM; further: in the data most compounds retested in dose-response had high values
T2 sequence (whole entry): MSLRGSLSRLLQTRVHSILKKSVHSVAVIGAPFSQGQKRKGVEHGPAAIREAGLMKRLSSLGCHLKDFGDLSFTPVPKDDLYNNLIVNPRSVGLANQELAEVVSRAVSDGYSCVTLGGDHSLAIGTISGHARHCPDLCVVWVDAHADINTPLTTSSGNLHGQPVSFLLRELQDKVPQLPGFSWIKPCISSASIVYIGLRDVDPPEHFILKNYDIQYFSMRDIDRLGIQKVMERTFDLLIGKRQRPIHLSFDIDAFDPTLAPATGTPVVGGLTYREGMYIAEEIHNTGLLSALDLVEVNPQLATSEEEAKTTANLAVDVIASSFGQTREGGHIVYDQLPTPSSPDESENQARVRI

[6] = target: T3, Proteasome subunit beta (Trypanosoma cruzi) (UniProt O96673); assay: Trypanosoma cruzi proteasome chymotrypsin-like activity (TcProtChymo) assay.; further: in the data most compounds retested in dose-response had high values; assay type: functional; conditions: 9.37 µM
T3 sequence (whole entry): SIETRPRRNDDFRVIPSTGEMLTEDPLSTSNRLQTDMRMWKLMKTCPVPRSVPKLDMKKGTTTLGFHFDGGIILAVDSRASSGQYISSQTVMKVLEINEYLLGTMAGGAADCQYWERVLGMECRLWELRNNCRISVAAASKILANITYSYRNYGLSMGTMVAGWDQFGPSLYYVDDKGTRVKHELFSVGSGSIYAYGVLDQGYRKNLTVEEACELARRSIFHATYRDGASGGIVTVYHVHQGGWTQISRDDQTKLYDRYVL

Homo sapiens = organism: Homo sapiens; assay: To identify inhibition of the IFN signalling (Jak-Stat) pathway via expression of an eGFP reporter gene under the control of an IFN-stimulated response element (ISRE) containing MxA promoter.; assay type: functional; conditions: 30 µM
[7] = target: T4, Tyrosyl-tRNA synthetase, putative (Trypanosoma cruzi (strain CL Brener)) (UniProt Q4DSP6); assay: Trypanosoma cruzi tyrosyl tRNA synthetase (TcYRS) _High Tyrosine SOP; assay type: functional; conditions: 30 µM; further: in the data most compounds retested in dose-response had high values
T4 sequence (whole entry): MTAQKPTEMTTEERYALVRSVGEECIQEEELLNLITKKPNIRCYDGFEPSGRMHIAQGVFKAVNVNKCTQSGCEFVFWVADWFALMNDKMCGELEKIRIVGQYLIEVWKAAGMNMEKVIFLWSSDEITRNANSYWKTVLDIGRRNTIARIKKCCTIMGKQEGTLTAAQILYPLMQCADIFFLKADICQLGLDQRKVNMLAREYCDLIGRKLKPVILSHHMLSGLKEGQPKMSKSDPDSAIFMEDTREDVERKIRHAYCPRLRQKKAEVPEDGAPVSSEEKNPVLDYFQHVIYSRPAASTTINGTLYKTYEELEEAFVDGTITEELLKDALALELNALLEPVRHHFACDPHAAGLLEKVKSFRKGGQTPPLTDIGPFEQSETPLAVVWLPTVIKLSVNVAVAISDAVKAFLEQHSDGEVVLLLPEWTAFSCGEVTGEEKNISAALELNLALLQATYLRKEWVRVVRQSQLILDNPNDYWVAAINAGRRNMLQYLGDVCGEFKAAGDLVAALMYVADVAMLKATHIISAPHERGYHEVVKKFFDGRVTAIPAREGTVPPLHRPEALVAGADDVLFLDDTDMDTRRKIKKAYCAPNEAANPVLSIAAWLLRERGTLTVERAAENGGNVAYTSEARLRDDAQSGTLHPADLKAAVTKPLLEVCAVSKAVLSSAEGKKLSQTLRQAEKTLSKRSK

[8] = target: T4, Tyrosyl-tRNA synthetase, putative (Trypanosoma cruzi (strain CL Brener)); assay: Trypanosoma cruzi tyrosyl tRNA synthetase (TcYRS) SOP; assay type: functional; conditions: 30 µM
[9] = target: Chromo domain-containing protein 1 (Saccharomyces cerevisiae (strain ATCC 204508 / S288c) (Baker's yeast)) (UniProt P32657); assay: ScCHD-1 Enzyme Inhibition Assay; assay type: functional; conditions: 30 µM; further: in the data most compounds retested in dose-response had high values
Chain of Chromo domain-containing protein 1 (Saccharomyces cerevisiae (strain ATCC 204508 / S288c) (Baker's yeast)) (P32657 whole entry, the tested form may be a part): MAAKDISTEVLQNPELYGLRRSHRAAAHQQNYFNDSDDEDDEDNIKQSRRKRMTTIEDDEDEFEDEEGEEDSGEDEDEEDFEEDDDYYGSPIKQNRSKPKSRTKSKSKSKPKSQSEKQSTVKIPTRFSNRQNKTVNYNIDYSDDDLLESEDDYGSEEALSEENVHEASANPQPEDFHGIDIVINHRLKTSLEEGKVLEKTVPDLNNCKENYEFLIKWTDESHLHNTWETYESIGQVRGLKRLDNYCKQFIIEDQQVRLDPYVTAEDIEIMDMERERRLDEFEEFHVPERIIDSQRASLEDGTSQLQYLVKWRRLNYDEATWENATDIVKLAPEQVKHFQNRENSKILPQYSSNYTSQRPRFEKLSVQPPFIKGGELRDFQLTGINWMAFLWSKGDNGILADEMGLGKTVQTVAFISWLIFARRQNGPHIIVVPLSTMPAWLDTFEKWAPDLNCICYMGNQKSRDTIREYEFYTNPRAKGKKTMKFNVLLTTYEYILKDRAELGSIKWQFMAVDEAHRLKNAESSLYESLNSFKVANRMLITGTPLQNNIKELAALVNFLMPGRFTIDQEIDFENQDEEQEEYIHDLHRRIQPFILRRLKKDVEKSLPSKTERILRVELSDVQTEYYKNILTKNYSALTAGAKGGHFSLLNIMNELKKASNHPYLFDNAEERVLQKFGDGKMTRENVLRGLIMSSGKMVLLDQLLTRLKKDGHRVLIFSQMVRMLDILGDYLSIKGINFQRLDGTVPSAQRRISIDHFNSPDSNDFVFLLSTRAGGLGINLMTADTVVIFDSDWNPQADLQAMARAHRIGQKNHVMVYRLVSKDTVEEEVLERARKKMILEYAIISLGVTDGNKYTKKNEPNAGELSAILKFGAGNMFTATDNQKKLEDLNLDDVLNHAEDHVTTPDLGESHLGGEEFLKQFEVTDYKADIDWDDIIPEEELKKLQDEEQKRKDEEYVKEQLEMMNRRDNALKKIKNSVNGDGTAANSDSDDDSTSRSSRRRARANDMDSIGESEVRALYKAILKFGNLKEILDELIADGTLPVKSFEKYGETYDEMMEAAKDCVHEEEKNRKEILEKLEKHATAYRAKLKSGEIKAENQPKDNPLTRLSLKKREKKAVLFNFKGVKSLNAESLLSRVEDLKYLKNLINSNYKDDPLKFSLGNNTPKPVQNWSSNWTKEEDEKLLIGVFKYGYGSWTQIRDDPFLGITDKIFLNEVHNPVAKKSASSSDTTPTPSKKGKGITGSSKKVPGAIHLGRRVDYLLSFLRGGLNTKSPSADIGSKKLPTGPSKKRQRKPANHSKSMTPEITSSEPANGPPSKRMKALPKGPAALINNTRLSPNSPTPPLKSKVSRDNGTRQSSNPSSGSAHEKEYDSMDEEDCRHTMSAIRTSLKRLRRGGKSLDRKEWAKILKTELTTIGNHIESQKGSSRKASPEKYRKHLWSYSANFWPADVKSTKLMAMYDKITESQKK

Chain of Sialic acid-binding Ig-like lectin 9 (Homo sapiens) (Q9Y336 whole entry): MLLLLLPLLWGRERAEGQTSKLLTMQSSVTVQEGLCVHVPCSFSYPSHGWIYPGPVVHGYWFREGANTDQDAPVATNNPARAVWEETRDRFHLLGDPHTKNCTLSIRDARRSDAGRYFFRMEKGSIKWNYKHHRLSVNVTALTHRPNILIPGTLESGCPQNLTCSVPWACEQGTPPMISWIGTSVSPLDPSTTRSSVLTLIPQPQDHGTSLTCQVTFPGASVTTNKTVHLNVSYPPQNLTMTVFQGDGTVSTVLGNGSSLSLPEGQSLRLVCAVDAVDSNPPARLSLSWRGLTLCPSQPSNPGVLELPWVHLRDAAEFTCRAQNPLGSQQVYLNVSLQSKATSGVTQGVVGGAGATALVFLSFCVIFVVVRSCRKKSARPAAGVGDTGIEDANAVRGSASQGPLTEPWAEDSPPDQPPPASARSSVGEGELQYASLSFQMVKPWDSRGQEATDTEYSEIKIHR
Chain of Protein translocase subunit SecA (Escherichia coli (strain K12)) (P10408 whole entry): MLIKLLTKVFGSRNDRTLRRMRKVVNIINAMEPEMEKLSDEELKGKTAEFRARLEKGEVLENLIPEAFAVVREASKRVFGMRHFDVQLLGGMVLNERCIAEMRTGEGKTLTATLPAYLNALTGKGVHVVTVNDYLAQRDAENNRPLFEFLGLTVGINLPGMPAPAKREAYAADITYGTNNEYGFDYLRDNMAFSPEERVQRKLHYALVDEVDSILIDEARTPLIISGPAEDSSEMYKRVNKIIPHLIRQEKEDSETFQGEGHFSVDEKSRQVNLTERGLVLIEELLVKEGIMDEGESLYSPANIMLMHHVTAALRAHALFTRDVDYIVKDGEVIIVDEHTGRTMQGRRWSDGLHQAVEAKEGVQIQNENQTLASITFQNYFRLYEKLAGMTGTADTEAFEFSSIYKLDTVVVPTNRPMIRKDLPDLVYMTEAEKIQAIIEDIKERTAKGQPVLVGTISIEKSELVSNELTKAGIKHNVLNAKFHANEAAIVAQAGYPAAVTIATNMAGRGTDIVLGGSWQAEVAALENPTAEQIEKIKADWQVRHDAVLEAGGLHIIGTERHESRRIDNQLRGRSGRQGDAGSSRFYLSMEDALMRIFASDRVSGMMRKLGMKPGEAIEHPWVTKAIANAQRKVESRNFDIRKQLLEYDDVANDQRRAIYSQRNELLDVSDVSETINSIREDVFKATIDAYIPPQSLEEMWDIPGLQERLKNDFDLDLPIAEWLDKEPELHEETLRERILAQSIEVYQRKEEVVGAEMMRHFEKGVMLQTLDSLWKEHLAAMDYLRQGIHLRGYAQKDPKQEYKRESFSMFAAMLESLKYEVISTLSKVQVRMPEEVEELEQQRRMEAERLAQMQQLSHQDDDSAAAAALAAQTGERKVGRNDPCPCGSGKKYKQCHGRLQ

| SMILES | Percent Effect [1] [%] | Percent Effect [2] [%] | Percent Effect [3] [%] | Percent Effect [4] [%] | Percent Effect (Trypanosoma cruzi) [%] | Percent Effect [5] [%] | Percent Effect [6] [%] | Percent Effect (Homo sapiens) [%] | Percent Effect [7] [%] | Percent Effect [8] [%] | Percent Effect [9] [%] |
| --- | --- | --- | --- | --- | --- | --- | --- | --- | --- | --- | --- |
| COC(=O)CNC(=O)CSCc1nc(O)c2c(C)c(C)sc2n1 | -1.31 | -6.67 | 14.7 | 4.89 | -3.93 | 3.7 | 9.8 | -3.69 | 3.17 | 0 | -4.91 |
| CN(CCn1nc2ccccn2c1=O)CC(=O)N1CCCC1 | -5.53 | 0 | 6.84 | 5.95 | -6.33 | 3.55 | 11.6 | 15.5 | 3.19 | 2.6 | 29.3 |
| CCc1nc(NCCCOC)c2c(n1)c(C)nn2C | 0.06 | 17.3 | 0.763 | 2.98 | 1.18 | -0.176 | 20.1 | 29.9 | 5.29 | 17.9 | -11.5 |
| CCc1nc(C(=O)N2CCCC2)nn1-c1ccccc1Cl | -7.61 | 10.5 | -8.39 | 16.4 | 4.95 | 2.16 | 2.62 | 4.97 | 7.39 | 18.5 | -7.11 |
| Cn1nc2c(cc1=O)CN(CC(=O)Nc1ccc(Cl)cn1)CC2 | -3.42 | 18.1 | -417 | 5.46 | -0.291 | -1.32 | 12.3 | -2.31 | -2.1 | -5.13 | -1.83 |
| O=C(CN1CCC(N2CCNC2=O)CC1)NCC(F)(F)F | -3.52 | 17.7 | -4.25 | 3.47 | -2.36 | 4.56 | 5 | 9.87 | 5.42 | 13.9 | -4.76 |
| CCC1=N[C@@]2(CC[C@@H]3CN(S(=O)(=O)N(C)C)C[C@@H]32)C(=O)N1CC(C)C | -1.28 | 10.4 | -3.92 | 6.82 | -2.07 | 3.23 | -0.696 | -7.21 | 5.29 | 11.5 | -6.8 |
| Fc1ccc(CN2CCC(c3n[nH]c4nccnc34)CC2)cc1F | -3.35 | 9.46 | 4.38 | -4.91 | 0.593 | -1.16 | 19.8 | 7.61 | 1.07 | 6.49 | -18.1 |
| O=C(CCOc1ccccc1)N1CCC(Nc2cccnn2)CC1 | -6.73 | 13.2 | -7.1 | 16.8 | 2.15 | -0.719 | 5.5 | 8.93 | 6.4 | 18.5 | -5.39 |
| c1cnnc(NCC2CN(Cc3cccc4c3OCCO4)CCO2)c1 (stereo unspecified) | -3.5 | 5.2 | 2.26 | 4.61 | 9.55 | -2.13 | 1.18 | 18.6 | 10.7 | 24.4 | -7.39 |
| CCc1ncc2c(n1)CN(C(=O)COC)C2 | -3.52 | 8.22 | -3.13 | -3.99 | 2.55 | 1.36 | 12.1 | 8.48 | 9.68 | 22.5 | -4.35 |
| COCCc1noc(CNC2CCCN(c3cccnn3)C2)n1 (stereo unspecified) | -5.96 | -5.2 | -0.848 | -4.06 | -3.25 | 11 | 19.3 | 3.62 | 0 | -3.7 | 0.853 |
| CCO[C@@H]1CCN(C(=O)c2ccc[nH]2)[C@@H]1Cc1cnn(C)c1 | -3.08 | 0 | 17.3 | -3.48 | -5.91 | 3.5 | 2.56 | 19.4 | 4.25 | 3.85 | -2.5 |
| O=C(NCCN1CCCCCC1=O)c1ccn(-c2ccc(F)cc2)n1 | 1.12 | 13.5 | -9.65 | -9.89 | -6.51 | 0 | 15.5 | 24.8 | 4.43 | 16.1 | -5.87 |
| NS(=O)(=O)c1ccc(NC(=O)CSc2ccc3c(c2)CCC3)cc1 | -2.43 | -2.7 | 2.08 | -4.31 | -4.69 | -21.2 | 13.1 | 6.93 | 1.98 | -13.4 | 17.3 |
| CC(C)CCN1Cc2c(C(=O)O)ncn2-c2ccccc2S1(=O)=O | 0.538 | 16.2 | 16.3 | -10.3 | -3.42 | 0.319 | 10.7 | 10.4 | 4.32 | 10.3 | -8.5 |
